# Laboratory results taken from PubChem BioAssay AID1159580 (chemical genetic matrix, 2015).
# “And” between values parts separate entries of the source, which are not always exact repeats. Identical values can stand only once. The campaign covered roughly 5,500 compounds. About 2,000 (36%) were called active. About 18% were inconclusive and are not listed. This is one part of the list. A number with no mark means an inactive call. Rule as the data show it: active = normalized growth mostly below about 0.91 (no sharp cut-off); inconclusive = no clear call, values can overlap the other calls; inactive = mostly above about 0.92.
# Test: chemical genetic growth profiling, strain panel (AID 1159580);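 also: tested at 20 µM; growth read once vehicle control cultures reached saturation at 30 °C; 1 = growth at the plate median or of vehicle wells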
# Details: growth OD
structure (smiles),measurement,setting,value
O=c1[nH]cc(F)c(=O)[nH]1,normalized growth,"S. cerevisiae deletion strains, locus YKL009W, strain mrt4, stronger effect = lower value",0.862 (active)
same,normalized growth,"S. cerevisiae deletion strains, locus YKL068W, stronger effect = lower value",0.995
same,normalized growth,"S. cerevisiae deletion strains, locus YKL085W, strain MDH1 (second series), stronger effect = lower value",0.965
same,normalized growth,"S. cerevisiae deletion strains, locus YKL085W, strain MDH1, stronger effect = lower value",0.965
same,normalized growth,"S. cerevisiae deletion strains, locus YKL160W, strain elf1, stronger effect = lower value",0.671 (active)
same,normalized growth,"S. cerevisiae deletion strains, locus YKL190W, strain CNB1, stronger effect = lower value",0.858 (active)
same,normalized growth,"S. cerevisiae deletion strains, locus YKR001C, strain vps1, stronger effect = lower value",0.471 (active)
same,normalized growth,"S. cerevisiae deletion strains, locus YKR026C, strain gcn3, stronger effect = lower value",0.83 (active)
same,normalized growth,"S. cerevisiae deletion strains, locus YKR091W, strain srl3, stronger effect = lower value",1.01
same,normalized growth,"S. cerevisiae deletion strains, locus YLL001W, strain dnm1, stronger effect = lower value",0.456 (active)
same,normalized growth,"S. cerevisiae deletion strains, locus YLL026W, stronger effect = lower value",0.588 (active)
same,normalized growth,"S. cerevisiae deletion strains, locus YLL041C, strain sdh2, stronger effect = lower value",0.849 (active)
same,normalized growth,"S. cerevisiae deletion strains, locus YLR027C, strain aat2, stronger effect = lower value",0.537 (active)
same,normalized growth,"S. cerevisiae deletion strains, locus YLR039C, strain RIC1, stronger effect = lower value",0.601 (active)
same,normalized growth,"S. cerevisiae deletion strains, locus YLR058C, strain SHM2, stronger effect = lower value",0.746 (active)
same,normalized growth,"S. cerevisiae deletion strains, locus YLR102C, strain apc9, stronger effect = lower value",0.943
same,normalized growth,"S. cerevisiae deletion strains, locus YLR113W, strain HOG1, stronger effect = lower value",0.772 (active)
same,normalized growth,"S. cerevisiae deletion strains, locus YLR221C, strain rsa3, stronger effect = lower value",0.411 (active)
same,normalized growth,"S. cerevisiae deletion strains, locus YLR258W, strain gsy2, stronger effect = lower value",0.542 (active)
same,normalized growth,"S. cerevisiae deletion strains, locus YLR262C, strain YPT6 (second series), stronger effect = lower value",0.63 (active)
same,normalized growth,"S. cerevisiae deletion strains, locus YLR262C, strain YPT6, stronger effect = lower value",0.647
same,normalized growth,"S. cerevisiae deletion strains, locus YLR268W, strain sec22, stronger effect = lower value",0.726 (active)
same,normalized growth,"S. cerevisiae deletion strains, locus YLR320W, strain mms22, stronger effect = lower value",0.509 (active)
same,normalized growth,"S. cerevisiae deletion strains, locus YLR330W, strain CHS5, stronger effect = lower value",0.966
same,normalized growth,"S. cerevisiae deletion strains, locus YLR342W, strain FKS1 (second series), stronger effect = lower value",0.743 (active)
same,normalized growth,"S. cerevisiae deletion strains, locus YLR342W, strain FKS1, stronger effect = lower value",0.807 (active)
same,normalized growth,"S. cerevisiae deletion strains, locus YLR357W, strain rsc2, stronger effect = lower value",0.775 (active)
same,normalized growth,"S. cerevisiae deletion strains, locus YLR370C, strain arc18, stronger effect = lower value",0.562 (active)
same,normalized growth,"S. cerevisiae deletion strains, locus YLR371W, strain rom2, stronger effect = lower value",0.867 (active)
same,normalized growth,"S. cerevisiae deletion strains, locus YLR384C, strain iki3, stronger effect = lower value",0.809 (active)
same,normalized growth,"S. cerevisiae deletion strains, locus YLR418C, strain cdc73, stronger effect = lower value",0.819 (active)
same,normalized growth,"S. cerevisiae deletion strains, locus YML016C, strain PPZ1, stronger effect = lower value",0.864 (active)
same,normalized growth,"S. cerevisiae deletion strains, locus YML032C, strain rad52, stronger effect = lower value",0.642 (active)
same,normalized growth,"S. cerevisiae deletion strains, locus YML120C, strain ndi1, stronger effect = lower value",0.464 (active)
same,normalized growth,"S. cerevisiae deletion strains, locus YML124C, strain tub3, stronger effect = lower value",0.914 (active)
same,normalized growth,"S. cerevisiae deletion strains, locus YMR058W, strain fet3, stronger effect = lower value",0.562 (active)
same,normalized growth,"S. cerevisiae deletion strains, locus YMR078C, strain ctf18, stronger effect = lower value",0.994
same,normalized growth,"S. cerevisiae deletion strains, locus YMR125W, strain sto1, stronger effect = lower value",1.12 [resistant] (active)
same,normalized growth,"S. cerevisiae deletion strains, locus YMR129W, stronger effect = lower value",0.701 (active)
same,normalized growth,"S. cerevisiae deletion strains, locus YMR205C, strain PFK2, stronger effect = lower value",0.919
same,normalized growth,"S. cerevisiae deletion strains, locus YMR223W, strain ubp8, stronger effect = lower value",0.613 (active)
same,normalized growth,"S. cerevisiae deletion strains, locus YMR231W, strain pep5, stronger effect = lower value",0.793 (active)
same,normalized growth,"S. cerevisiae deletion strains, locus YMR263W, strain SAP30, stronger effect = lower value",0.957 and 1.01
same,normalized growth,"S. cerevisiae deletion strains, locus YMR307W, strain GAS1, stronger effect = lower value",0.901 and 0.99
same,normalized growth,"S. cerevisiae deletion strains, locus YNL067W, strain RPL9B, stronger effect = lower value",0.84 (active)
same,normalized growth,"S. cerevisiae deletion strains, locus YNL071W, strain lat1, stronger effect = lower value",0.698 (active)
same,normalized growth,"S. cerevisiae deletion strains, locus YNL128W, strain TEP1, stronger effect = lower value",0.784 (active)
same,normalized growth,"S. cerevisiae deletion strains, locus YNL175C, strain NOP13, stronger effect = lower value",1.03
same,normalized growth,"S. cerevisiae deletion strains, locus YNL183C, strain NPR1, stronger effect = lower value",0.611 (active)
same,normalized growth,"S. cerevisiae deletion strains, locus YNL197C, strain WHI3, stronger effect = lower value",1.01
same,normalized growth,"S. cerevisiae deletion strains, locus YNL209W, strain ssb2, stronger effect = lower value",0.647 (active)
same,normalized growth,"S. cerevisiae deletion strains, locus YNL224C, strain SQS1, stronger effect = lower value",0.929
same,normalized growth,"S. cerevisiae deletion strains, locus YNL233W, strain BNI4, stronger effect = lower value",0.843 (active)
same,normalized growth,"S. cerevisiae deletion strains, locus YNL248C, strain rpa49, stronger effect = lower value",0.346 (active)
same,normalized growth,"S. cerevisiae deletion strains, locus YNL250W, strain rad50, stronger effect = lower value",0.848 (active)
same,normalized growth,"S. cerevisiae deletion strains, locus YNL271C, strain bni1, stronger effect = lower value",0.811 (active)
same,normalized growth,"S. cerevisiae deletion strains, locus YNL298W, strain CLA4, stronger effect = lower value",0.905 (active)
same,normalized growth,"S. cerevisiae deletion strains, locus YNL307C, strain MCK1, stronger effect = lower value",0.756 (active)
same,normalized growth,"S. cerevisiae deletion strains, locus YNL322C, strain KRE1 (second series), stronger effect = lower value",0.65 (active)
same,normalized growth,"S. cerevisiae deletion strains, locus YNR049C, strain mso1, stronger effect = lower value",0.647 (active)
same,normalized growth,"S. cerevisiae deletion strains, locus YNR052C, strain pop2, stronger effect = lower value",0.909 (active)
same,normalized growth,"S. cerevisiae deletion strains, locus YOL012C, strain htz1",2.56 [resistant] (active)
same,normalized growth,"S. cerevisiae deletion strains, locus YOL147C, strain pex11, stronger effect = lower value",0.796 (active)
same,normalized growth,"S. cerevisiae deletion strains, locus YOR001W, strain rrp6, stronger effect = lower value",0.193 (active)
same,normalized growth,"S. cerevisiae deletion strains, locus YOR061W, strain CKA2, stronger effect = lower value",0.947
same,normalized growth,"S. cerevisiae deletion strains, locus YOR069W, strain VPS5, stronger effect = lower value",0.858 (active)
same,normalized growth,"S. cerevisiae deletion strains, locus YOR070C, strain gyp1, stronger effect = lower value",0.622 (active)
same,normalized growth,"S. cerevisiae deletion strains, locus YOR080W, strain dia2, stronger effect = lower value",0.809 (active)
same,normalized growth,"S. cerevisiae deletion strains, locus YOR083W, strain WHI5 (second series), stronger effect = lower value",1.03
same,normalized growth,"S. cerevisiae deletion strains, locus YOR083W, strain WHI5, stronger effect = lower value",0.686 (active)
same,normalized growth,"S. cerevisiae deletion strains, locus YOR106W, strain vam3, stronger effect = lower value",0.394 (active)
same,normalized growth,"S. cerevisiae deletion strains, locus YOR136W, strain idh2, stronger effect = lower value",0.902 (active)
same,normalized growth,"S. cerevisiae deletion strains, locus YOR144C, strain elg1, stronger effect = lower value",0.999
same,normalized growth,"S. cerevisiae deletion strains, locus YOR184W, strain ser1, stronger effect = lower value",0.561 (active)
same,normalized growth,"S. cerevisiae deletion strains, locus YOR231W, strain MKK1, stronger effect = lower value",0.549 (active)
same,normalized growth,"S. cerevisiae deletion strains, locus YOR265W, strain rbl2, stronger effect = lower value",0.654 (active)
same,normalized growth,"S. cerevisiae deletion strains, locus YOR270C, strain vph1, stronger effect = lower value",0.397 (active)
same,normalized growth,"S. cerevisiae deletion strains, locus YOR290C, strain snf2, stronger effect = lower value",0.415 (active)
same,normalized growth,"S. cerevisiae deletion strains, locus YOR316C, strain cot1, stronger effect = lower value",0.958
same,normalized growth,"S. cerevisiae deletion strains, locus YPL051W, strain arl3, stronger effect = lower value",0.598 (active)
same,normalized growth,"S. cerevisiae deletion strains, locus YPL055C, strain LGE1, stronger effect = lower value",0.955
same,normalized growth,"S. cerevisiae deletion strains, locus YPL078C, strain atp4, stronger effect = lower value",0.482 (active)
same,normalized growth,"S. cerevisiae deletion strains, locus YPL106C, strain sse1, stronger effect = lower value",0.709 (active)
same,normalized growth,"S. cerevisiae deletion strains, locus YPL240C, strain hsp82, stronger effect = lower value",0.671 (active)
same,normalized growth,"S. cerevisiae deletion strains, locus YPL241C, strain CIN2, stronger effect = lower value",1.03
same,normalized growth,"S. cerevisiae deletion strains, locus YPL256C, strain CLN2, stronger effect = lower value",0.714 (active)
same,normalized growth,"S. cerevisiae deletion strains, locus YPR119W, strain clb2, stronger effect = lower value",1.03
same,normalized growth,"S. cerevisiae deletion strains, locus YPR141C, strain kar3, stronger effect = lower value",1.03
same,normalized growth,"S. cerevisiae deletion strains, locus YPR163C, strain tif3, stronger effect = lower value",0.981
same,normalized growth,"S. cerevisiae deletion strains, locus YPR167C, strain met16, stronger effect = lower value",0.831 (active)
same,normalized growth,"S. cerevisiae deletion strains, strain wtn01, stronger effect = lower value",0.635 (active)
same,normalized growth,"S. cerevisiae strains, strain wild type, stronger effect = lower value",0.776 (active)
